Experimental findings from PubChem BioAssay (NCI) are described below.

SMILES strings stand for the structures. Compounds without any hit were thinned out: in the full panel of roughly 79,000, 15% have a hit. Activity calls are given as the source filed them. Rule as the data show it: active = growth inhibition above about 70%; inactive = the rest.

One assay can be described thus: NCI Yeast Anticancer Drug Screen. Data for the bub3 strain (AID 167). The conditions noted are these: S. cerevisiae bub3 mutant strain, at 50.0 µM, active compounds read high. The gist of the method: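 Yeast carrying a defined mutation is treated with each compound, and growth is compared with that of vehicle-exposed cells to give inhibition.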
As for `COc1ccc(NC(=O)Oc2ccc3c(C)cc(=O)oc3c2)c(OC)c1` (tested in a mixture with another compound), the growth inhibition is 1.8% (inactive).
`C(=N\N=C\c1ccccc1)/c1ccccc1`: the growth inhibition is -1.15% (inactive).
The same measure, in the same setting: next, `COC(=O)C1CC(=O)N(C)c2sc(C)c(C)c2C1=O` (stereo not drawn): 87.7% (active); `CC1CCCC(CCO)CC1` (stereo not drawn): 15.7% (inactive); `CC(N)(C(=O)O)c1ccccc1` (stereo not drawn): -13.9% (inactive).
Take `O=C1CC[C@@H](S(=O)(=O)c2ccccc2)[C@@H](/C=C/c2ccccc2)O1`: the growth inhibition is -10.7% (inactive).
`CC(=O)/C(=C\c1ccccc1)C(=O)CCN(C)C`: the growth inhibition was 7% (inactive).
As to `CCN(CC)C(=O)c1ccc(C(C)C)cc1`, the growth inhibition is 18.3% (inactive).
With `O=[N+]([O-])c1ccc(OCCCCCBr)c(Cl)c1`, the growth inhibition was 66.2% (inactive).
On the same count and under the same terms, next, `O=[N+]([O-])c1cc(Br)cc2c1[nH]c1nc3ccc(C(F)(F)F)cc3nc12`: -2.2% (inactive); `O=c1cc(NC(c2ccccc2)c2ccccc2)[nH]c(=O)[nH]1`: 19.1% (inactive).
In the case of `N#C[C@H](c1nc2ccccc2[nH]1)c1nc2ccccc2nc1Cl`, the growth inhibition is 15.3% (inactive).
Consider `CCN(CC)CCNC(=O)c1cn2c(ccc3sc4ccccc4c(=O)c32)n1`, for which the growth inhibition is 26.3% (inactive).
`O=C(NCc1ccco1)Nc1ccccc1`: the growth inhibition is 7.1% (inactive).
The same measure, in the same setting: to `CCO[C@H]1c2cc3c(cc2[C@@H](c2cc(OC)c(OC)c(OC)c2)[C@H]2C(=O)OC[C@@H]21)OCO3` belongs 12.7% (inactive); to `CC(C)/C=N\n1c(N)c(C#N)c(C#N)c1C(C)C`, -52.8% (inactive); to `N#CCC(=O)NCCc1c[nH]c2ccccc12`, -6.1% (inactive).
For `CCOC(=O)C(C(=O)OCC)=C1c2ccccc2Oc2ccccc21`, the growth inhibition is 33.5% (inactive).
Consider `N#CCCCCC12C3C(=O)N(c4ccccc4)C(=O)C3ON1O[C@@H]1C(=O)N(c3ccccc3)C(=O)[C@@H]12` (stereo partly drawn), for which the growth inhibition was 33.5% (inactive).
For the compound `O=C1c2ccccc2-c2nc(-c3ccncc3)cc3c2c1nc1ccccc13`, the growth inhibition is 14.1% (inactive).
Still for that read-out and setting: next, `COc1ccccc1C(=O)N(C)c1ccc(Cl)c(C(=O)OC(C)C)c1`: 44.5% (inactive); `Cc1cn(CCCCCCCCCCCCOc2c3occc3cc3ccc(=O)oc23)c(=O)[nH]c1=O`: -2.35% (inactive).
As for `O=CNc1ccc(Br)cc1`, the growth inhibition was -1.15% (inactive).

A further assay in a line: NCI Yeast Anticancer Drug Screen. Data for the mlh1 rad18 strain (AID 175). The conditions noted are these: S. cerevisiae mlh1 rad18 strain growth inhibition; at 50.0 µM; active compounds read high. The essentials: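 Growth inhibition of the yeast strain was measured after compound exposure and expressed relative to vehicle-treated controls. The strain carries defined defects in DNA damage repair.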
For the compound `CCOC(=O)/C=C\n1c(=O)cc(C)c2ccccc21`, the growth inhibition was -1.15% (inactive).
For `C[n+]1cc(I)cc2ccccc21`, the growth inhibition is 5.05% (inactive).
Consider `CC(=O)Oc1cc2oc([O-])c[n+]2c2ccccc12`, for which the growth inhibition was 0.95% (inactive).
On to `N#CNc1ccccc1`, for which the growth inhibition was 3.45% (inactive).
As for `COC(O)C(=O)c1c2c(cc3c1CCC3)CCC2` (stereo not drawn), the growth inhibition was 21% (inactive).
On to `C=CCCCCCCCC(O)C1C[C@H](O)C(CCCCC)O1` (stereo partly drawn), for which the growth inhibition is -5% (inactive).
Still for that read-out and setting: next, `CCOC(=O)C1C(c2ccc(N(C)C)cc2)c2cc3c(cc2OC1(C)N1CCCC1)OCO3` (stereo not drawn): 2.85% (inactive); `Cc1c2ccccc2nc(CSCCO)[n+]1[O-]`: -16.2% (inactive).
As for `CNC(=O)/C=C/C1=CN2C(=O)c3ccc(C)c(O)c3NC(OC)C2C1` (stereo not drawn), the growth inhibition was 89.2% (active).
Consider `COC(OC)C1(CCc2ccccc2)NC(=O)N(C)C1=O` (stereo not drawn), for which the growth inhibition was -0.65% (inactive).
Regarding `ClC(Cl)C1OCCCO1`, the growth inhibition is -8.25% (inactive).
Still for that read-out and setting: next, `OC(CN(C1CCCCC1)C1CCCCC1)c1ccnc2c(Cl)cc(Cl)cc12` (stereo not drawn): 18.4% (inactive); `CC(=O)OC1CCC2(C)C(CCC3C2C(=O)C(Br)C2(C)C(C(C)=O)CCC32)C1` (stereo not drawn): 25.4% (inactive); `CCCCSc1ccc2n(C)c(-c3ccc(/C=N\NC(=O)c4ccc(C(=O)N/N=C\c5ccc(-c6c[n+]7cc(SCCCC)ccc7n6C)cc5)cc4)cc3)c[n+]2c1`: -1.65% (inactive).
Turning to `O=C(O)c1c[nH]c(=O)[nH]c1=O.[Cu+2]`, the growth inhibition was -21.2% (inactive).
For the compound `COc1cccc2c1OC(=O)NC2O` (stereo not drawn), the growth inhibition was 4.3% (inactive).
Take `COc1c(Cl)cc(Cl)c(C)c1C(C)C(=O)O` (stereo not drawn): the growth inhibition was 10.9% (inactive).
Still for that read-out and setting: next, `COc1ccc(NC(=O)Oc2ccc3c(C)cc(=O)oc3c2)c(OC)c1` (tested in a mixture with another compound): 12.3% (inactive); `C(=N\N=C\c1ccccc1)/c1ccccc1`: 16.6% (inactive); `COC(=O)C1CC(=O)N(C)c2sc(C)c(C)c2C1=O` (stereo not drawn): 95.7% (active).
Take `CC1CCCC(CCO)CC1` (stereo not drawn): the growth inhibition was 6.3% (inactive).
As to `CC(N)(C(=O)O)c1ccccc1` (stereo not drawn), the growth inhibition was -21.4% (inactive).
For `O=C1CC[C@@H](S(=O)(=O)c2ccccc2)[C@@H](/C=C/c2ccccc2)O1`, the growth inhibition was -6.7% (inactive).
Regarding `CC(=O)/C(=C\c1ccccc1)C(=O)CCN(C)C`, the growth inhibition was -9.9% (inactive).
On to `CCN(CC)C(=O)c1ccc(C(C)C)cc1`, for which the growth inhibition is 25.8% (inactive).
The same measure, in the same setting: to `O=[N+]([O-])c1ccc(OCCCCCBr)c(Cl)c1` belongs 54.7% (inactive).
Consider `O=[N+]([O-])c1cc(Br)cc2c1[nH]c1nc3ccc(C(F)(F)F)cc3nc12`, for which the growth inhibition is -3.55% (inactive).
Turning to `O=c1cc(NC(c2ccccc2)c2ccccc2)[nH]c(=O)[nH]1`, the growth inhibition was 27.6% (inactive).
Take `N#C[C@H](c1nc2ccccc2[nH]1)c1nc2ccccc2nc1Cl`: the growth inhibition was 12.7% (inactive).
The same measure, in the same setting: to `CCN(CC)CCNC(=O)c1cn2c(ccc3sc4ccccc4c(=O)c32)n1` belongs 28.8% (inactive); to `O=C(NCc1ccco1)Nc1ccccc1`, -7.55% (inactive).
For the compound `CCO[C@H]1c2cc3c(cc2[C@@H](c2cc(OC)c(OC)c(OC)c2)[C@H]2C(=O)OC[C@@H]21)OCO3`, the growth inhibition was 24.9% (inactive).
Regarding `CC(C)/C=N\n1c(N)c(C#N)c(C#N)c1C(C)C`, the growth inhibition is -33.6% (inactive).
On to `N#CCC(=O)NCCc1c[nH]c2ccccc12`, for which the growth inhibition is -27.8% (inactive).
In the case of `CCOC(=O)C(C(=O)OCC)=C1c2ccccc2Oc2ccccc21`, the growth inhibition is 46% (inactive).
The same measure, in the same setting: next, `N#CCCCCC12C3C(=O)N(c4ccccc4)C(=O)C3ON1O[C@@H]1C(=O)N(c3ccccc3)C(=O)[C@@H]12` (stereo partly drawn): 44.4% (inactive).
As to `O=C1c2ccccc2-c2nc(-c3ccncc3)cc3c2c1nc1ccccc13`, the growth inhibition is 34.4% (inactive).
As to `COc1ccccc1C(=O)N(C)c1ccc(Cl)c(C(=O)OC(C)C)c1`, the growth inhibition is 6.85% (inactive).
The same measure, in the same setting: to `Cc1cn(CCCCCCCCCCCCOc2c3occc3cc3ccc(=O)oc23)c(=O)[nH]c1=O` belongs 19.6% (inactive); to `O=CNc1ccc(Br)cc1`, 9.95% (inactive).
